The antibiotic and cytotoxicity screens of Wong et al. (2023)
The campaign covered roughly 39,000 compounds. About 3,300 (8.5%) were called active. The full list was thinned out, with actives kept by preference.

system: HepG2; experiment: cytotoxicity call (relative viability < 0.9); details: 10 µM

SMILES	cytotoxicity call
C[C@@H]1CCCCO[C@H](CN(C)Cc2ccc(Cl)c(Cl)c2)[C@H](C)CN([C@H](C)CO)C(=O)c2cc(NS(=O)(=O)c3cccs3)ccc2O1	inactive
C[C@@H]1CCCCO[C@H](CN(C)C(=O)Nc2cccc3ccccc23)[C@H](C)CN([C@@H](C)CO)C(=O)c2cc(NC(=O)CCC(F)(F)F)ccc2O1	inactive
CSCC[C@H]1NC(=O)NC1=O	inactive
CN1CCN(C(=O)C[C@H]2CC[C@H]3[C@@H](COC[C@H](O)CN3C(=O)C3CCOCC3)O2)CC1	inactive
CC(C)NC(=O)Nc1cccc2c1O[C@@H](CN(C)C(=O)Nc1ccc3c(c1)OCO3)[C@@H](C)CN([C@@H](C)CO)C2=O	inactive
C[C@H](CO)N1C[C@H](C)[C@@H](CN(C)Cc2ccc(Cl)c(Cl)c2)Oc2ccc(NS(=O)(=O)c3ccccc3)cc2CC1=O	inactive
COc1ccc(NC(=O)Nc2ccc3c(c2)C(=O)N([C@@H](C)CO)C[C@@H](C)[C@@H](CN(C)S(=O)(=O)c2ccc(C)cc2)OCCCC[C@@H](C)O3)cc1	inactive
COc1ccccc1CN1C(=O)c2ccccc2[C@@]2(Cc3ccccc3N(C3CC3)C2=O)[C@@H]1c1ccc(CO)cc1	inactive
C[C@H]1O[C@@H](OC[C@H]2O[C@@H](O[C@H]3CC[C@]4(C)[C@H]5CCC6=C(CC[C@@]7(C(=O)O[C@@H]8O[C@H](CO)[C@@H](O)[C@H](O)[C@H]8O[C@@H]8O[C@H](CO)[C@@H](O)[C@H](O)[C@H]8O)CCC(C)(C)C[C@@H]67)[C@]5(C)CC[C@H]4C3(C)C)[C@H](O)[C@@H](O)[C@@H]2O)[C@H](O)[C@@H](O)[C@@H]1O	inactive
COCCOC(=O)N1C(=O)[C@@]2(c3cc(C#Cc4ccc(OC)cc4)ccc31)[C@H](c1ccc(O)cc1)N1[C@H](c3ccccc3)[C@H](c3ccccc3)OC(=O)[C@H]1[C@@H]2C(=O)N1CCCCCCC1	active
C[C@H]1CN([C@@H](C)CO)C(=O)c2ccccc2-c2ccccc2CO[C@@H]1CN(C)Cc1ccccc1C(F)(F)F	inactive
CC(C)CCCC(=O)N[C@@H](CCNCS(=O)(=O)O)C(=O)N[C@H](C(=O)N[C@@H](CCNCS(=O)(=O)O)C(=O)N[C@H]1CCNC(=O)[C@H]([C@@H](C)O)NC(=O)[C@H](CCNCS(=O)(=O)O)NC(=O)[C@H](CCNCS(=O)(=O)O)NC(=O)[C@H](CC(C)C)NC(=O)[C@H](CC(C)C)NC(=O)[C@H](CCNCS(=O)(=O)O)NC1=O)[C@@H](C)O	inactive
CC[C@@H](C)[C@H]1O[C@@]2(CC[C@@H]1C)C[C@H]1C[C@@H](CC=C(C)[C@@H](O[C@H]3C[C@@H](OC)[C@@H](O[C@H]4C[C@@H](OC)[C@@H](O)[C@@H](C)O4)[C@@H](C)O3)[C@@H](C)C=CC=C3CO[C@H]4[C@@H](O)C(C)=C[C@@H](C(=O)O1)[C@]34O)O2.CO[C@H]1C[C@@H](O[C@@H]2[C@@H](OC)C[C@@H](O[C@@H]3C(C)=CC[C@@H]4C[C@@H](C[C@@]5(CC[C@@H](C)[C@H](C(C)C)O5)O4)OC(=O)[C@@H]4C=C(C)[C@H](O)[C@@H]5OCC(=CC=C[C@@H]3C)[C@@]45O)O[C@@H]2C)O[C@@H](C)[C@@H]1O	active
C[C@@H]1CN([C@H](C)CO)C(=O)c2cc(NC(=O)C3CC3)ccc2O[C@@H]1CN(C)C(=O)Nc1ccc2c(c1)OCO2	inactive
Cc1ccc(-c2ccc3c(c2)O[C@H](CN(C)C(=O)CN(C)C)[C@@H](C)CN([C@H](C)CO)S3(=O)=O)cc1	inactive
C[C@@H]1CN([C@@H](C)CO)S(=O)(=O)c2ccc(C#C[C@@H](C)O)cc2O[C@H]1CN(C)C(=O)c1ccccc1	inactive
CO[C@H]1C[C@@H](C[C@@H](C)[C@H]2CC(=O)[C@H](C)/C=C(\C)[C@@H](O)[C@H](OC)C(=O)[C@H](C)C[C@H](C)/C=C/C=C\C=C(C)[C@H](OC)C[C@@H]3CC[C@@H](C)[C@@](O)(O3)C(=O)C(=O)N3CCCC[C@H]3C(=O)O2)CC[C@H]1OC(=O)C(C)(CO)CO	active
CC(=O)N[C@@H]1[C@@H](Oc2ccc(C(C)=O)cc2)O[C@H](CO)[C@H](O)[C@@H]1O	inactive

SMILES	cytotoxicity call
C[C@H]1CCCCO[C@@H](CN(C)Cc2ccncc2)[C@@H](C)CN([C@@H](C)CO)C(=O)c2cc(NS(C)(=O)=O)ccc2O1	inactive
CC(/C=C/C(=O)NO)=C\c1ccccc1OCc1cn(-c2cccc(N(S(=O)(=O)c3ccc(C)cc3)S(=O)(=O)c3ccc(C)cc3)c2)nn1	active
C[C@@H]1CN([C@H](C)CO)C(=O)c2cc(NC(=O)Cc3ccccc3)ccc2O[C@@H](C)CCCCO[C@H]1CN(C)C(=O)Nc1ccc2c(c1)OCO2	inactive
Cc1ccc(S(=O)(=O)Nc2ccc3c(c2)CC(=O)N([C@H](C)CO)C[C@@H](C)[C@@H](CN(C)Cc2ccc(Cl)c(Cl)c2)O3)cc1	active
COc1ccc(S(=O)(=O)N(C)C[C@@H]2Oc3ccc(NS(=O)(=O)c4c(C)noc4C)cc3CC(=O)N([C@@H](C)CO)C[C@H]2C)cc1	inactive
CCCNC(=O)N[C@@H]1C=C[C@H](CC(=O)N2CCN(C)CC2)O[C@@H]1CO	inactive
CO[C@H]1CN(C)C(=O)c2cc(NS(C)(=O)=O)ccc2OC[C@H](C)N(S(C)(=O)=O)C[C@@H]1C	inactive
C[C@H](CO)N1C[C@H](C)[C@H](CN(C)C(=O)Nc2cccc3ccccc23)Oc2ccc(NC(=O)Nc3ccc(F)cc3)cc2CC1=O	inactive
C[C@@H]1CN([C@H](C)CO)C(=O)c2cc(NS(=O)(=O)c3ccc(Cl)cc3)ccc2O[C@H]1CN(C)Cc1ccc(Cl)c(Cl)c1	inactive
COC1=CC(C)C2CC3OC(=O)CC4C(C)=C(OC)C(=O)C(C2(C)C1=O)C34C (configuration not stated)	inactive
C=CCNC1=C2C[C@@H](C)C[C@H](OC)[C@H](O)[C@@H](C)/C=C(\C)[C@H](OC(N)=O)[C@@H](OC)/C=C\C=C(/C)C(=O)NC(=CC1=O)C2=O	active
CC(=O)O[C@@H]1[C@@H]2C[C@@H]([C@H]1OC(C)=O)[C@@H]1C(=O)N(C)C(=O)[C@@H]21	active
COc1ccc(NC(=O)N[C@@H]2CC[C@@H](CCNC(=O)CN3CCOCC3)O[C@@H]2CO)cc1	inactive
C[C@@H]1CN([C@H](C)CO)C(=O)c2cc(NC(=O)C3CC3)ccc2O[C@H]1CN(C)Cc1ccc(Oc2ccccc2)cc1	inactive
Cn1cnc(S(=O)(=O)N[C@@H]2C=C[C@@H](CC(=O)Nc3ccccc3)O[C@@H]2CO)c1	inactive
C[C@H](CO)N1C[C@H](C)[C@@H](CN(C)C(=O)Nc2cccc3ccccc23)Oc2c(NC(=O)Nc3cccc4ccccc34)cccc2C1=O	inactive
CN(C)CC(=O)N[C@H]1C=C[C@@H](CC(=O)O)O[C@@H]1CO	inactive
